# Test results reported in PubChem BioAssay (NCI).
# This is part of a sample that, as a whole, favours compounds with a hit. Of some 83,000 tested, about 20% had one in any assay.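 96-well plates, one dose, 48 hours. Percent growth reported; active if below 10.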 Unmarked numbers belong to inactive results. Calls of active or inactive are those of the source.
# Columns and labels:
# Experiment in all cases: NCI-60 one-dose screen, 48 h (100 = growth as untreated, 0 = no growth, -100 = all killed)
# Details in all cases: 10 µM unless noted
# [1] = tested on: NCI-H23 lung
# [2] = tested on: NCI-H226 lung
# [3] = tested on: NCI-H322M lung
# [4] = tested on: HOP-62 NSCLC
# [5] = tested on: NCI-H460 lung
# [6] = tested on: A549/ATCC NSCLC
# [7] = tested on: 786-0 renal
# [8] = tested on: COLO 205 colon
SMILES,growth [1],growth [2],growth [3],growth [4],growth [5],growth [6],growth [7],growth [8]
O=C(Nc1ccc(-n2cc(-c3ccncc3)c(-c3ccc(Cl)c(O)c3)n2)cc1)c1cc(Cl)cc(Cl)c1,60.3%,111%,60.4%,22.2%,14.1%,41.4%,-39% (active),72.9%
N#Cc1c2cccnc2c2nnc3cc(Cl)c(Cl)cc3n12,-20.2% (active),79.6%,44.5%,26.1%,34.2%,83%,81.2%,85.8%
CCCCCCCCCCCCOC(=N)N(C)C,107%,96.2%,95%,97%,99.8%,91.7%,96.8%,100%
CC1CCCCC[N+]12CCCC2 (stereo not drawn),111%,93.6%,96.4%,103%,113%,103%,96.8%,108%
COc1ccc2c(c1)cn1c3ccc(O)cc3[nH]c(=O)c21,23.3%,45.9%,41.1%,25.8%,-52.4% (active),26.8%,22.9%,4.21% (active)
NCCCOc1cc2ccccc2cc1C(=O)Nc1ccc(Cl)cc1OC(=O)c1cc2ccccc2cc1OCCCN,-72.2% (active),-57.6% (active),-69.3% (active),-92.3% (active),-89.7% (active),-94.3% (active),-86.2% (active),-90.8% (active)
Cc1cc2cn3c4ccc(O)cc4[nH]c(=O)c3c2cc1C,25.3%,54.3%,-8.89% (active),11.7%,-81.9% (active),3.2% (active),19.1%,-63.3% (active)
CCCCCCC(C)N(CC(C)(C)O)C(=O)c1ccc([N+](=O)[O-])cc1 (stereo not drawn),99.2%,95.2%,91.1%,87.3%,105%,104%,94.5%,99.6%
CSCc1ncc(-c2ccc(C(F)(F)F)cc2)c(NC2CCCCCC2)n1,65.9% [25 µM],87.5% [25 µM],97.9% [25 µM],98.6% [25 µM],49.8% [25 µM],68.3% [25 µM],66.4% [25 µM],95% [25 µM]
CC(O)c1cc[cH-]c1.[Fe+2].c1cc[cH-]c1 (stereo not drawn),102%,91.2%,92.6%,99.4%,114%,101%,97.2%,108%
O=C1Nc2c(c(=O)n(-c3ccccc3)c3ccccc23)C(c2ccc(Cl)cc2)N1 (stereo not drawn),90.4%,99.2%,95.5%,84.2%,47.7%,76.2%,60.8%,107%
COC(=O)[C@H](Cc1cn(C)cn1)NC(=O)[C@@H](NC(=O)Nc1cc(C(F)(F)F)cc(C(F)(F)F)c1)C(C)(C)C,-64.7% [100 µM] (active),64.7% [100 µM],-35.3% [100 µM] (active),-84.2% [100 µM] (active),-56.3% [100 µM] (active),14.8% [100 µM],-88.2% [100 µM] (active),-74.6% [100 µM] (active)
CC(=O)Nc1nc(C)c(C(=O)N/N=C/N2CCCCC2)s1,108%,103%,123%,-100% (active),110%,104%,114%,114%
CC(=O)Nc1nc(C)c(C(=O)NNS(=O)(=O)c2ccccc2)s1,109%,112%,99.4%,-98.9% (active),110%,103%,92.6%,119%
Cc1ccccc1-n1c(C)nc2cc(NC(=O)c3ccc(Cl)cc3)ccc2c1=O,64.3%,88.8%,94.2%,97.4%,72.4%,72.2%,67.6%,119%
COc1cc(-c2nc(/C=C3/C(=O)Nc4ccccc43)c3ccccn23)cc(OC)c1OC,47.7%,82.5%,113%,87.4%,66.4%,77%,71.9%,75.1%

SMILES,growth [1],growth [2],growth [3],growth [4],growth [5],growth [6],growth [7],growth [8]
Cc1cc2cn3c4ccc(O)cc4nc(N)c3c2cc1C,26.8%,45.9%,7.56% (active),13.6%,-36.1% (active),8.84% (active),13.5%,-56.4% (active)
O=C(Nc1ccc(-n2cc(-c3ccncc3)c(-c3ccc(Cl)c(O)c3)n2)cc1)Nc1ccc(Cl)c(C(F)(F)F)c1,3.39% (active),68.2%,12%,-7.48% (active),-29.3% (active),6.06% (active),-44.8% (active),-66.5% (active)
CCC(C)[C@H](NC(=O)Nc1cc(C(F)(F)F)cc(C(F)(F)F)c1)C(=O)N[C@@H](Cc1cn(C)cn1)C(=O)OC (stereo partly drawn),-83.2% [100 µM] (active),-50.6% [100 µM] (active),-96.8% [100 µM] (active),-99.2% [100 µM] (active),-64.5% [100 µM] (active),-76% [100 µM] (active),-88.4% [100 µM] (active),-83.9% [100 µM] (active)
O=C(N/N=C/c1coc2ccccc2c1=O)c1cc2oc(-c3ccccc3)cc2[nH]1,113%,114%,89.4%,95.9%,105%,105%,106%,94.3%
COc1cc(-c2nn(-c3ccc(NC(=O)c4ccc(Cl)c(Cl)c4)cc3)cc2-c2ccncc2)ccc1Cl,77.8%,88.3%,101%,52.7%,48.3%,68.3%,-34.5% (active),52.6%
COC(=O)/C=C1/CCCCC1(C)C(=O)OC (stereo not drawn),109%,102%,105%,105%,107%,101%,96.4%,120%
CC(O)CCC(C)[N+](=O)[O-] (stereo not drawn),111%,109%,98.7%,95.4%,109%,96.3%,101%,111%
O=C(NCCO)C(F)(F)F,109%,111%,105%,104%,109%,98.4%,93.9%,110%
COC(=O)[C@H](Cc1cn(C)cn1)NC(=O)[C@H](CC(=O)OCc1ccccc1)NC(=O)Nc1cc(C(F)(F)F)cc(C(F)(F)F)c1,-83.9% [100 µM] (active),-52.9% [100 µM] (active),-96.7% [100 µM] (active),-100% [100 µM] (active),-62.8% [100 µM] (active),-80.9% [100 µM] (active),-92% [100 µM] (active),-93.7% [100 µM] (active)
COc1cc2c(c3c1c(=O)c1cccc(F)c1n3C)C=CC(C)(C)O2,99%,110%,79.5%,99.2%,102%,89.4%,103%,102%
COc1ccc(-c2nnc(SCC(=O)Nc3ccc(C(=O)/C=C/c4cc(OC)c(OC)c(OC)c4)cc3)n2-c2ccccc2)cc1OC,-66.5% [100 µM] (active),-15% [100 µM] (active),34.5% [100 µM],-31.4% [100 µM] (active),11% [100 µM],-28.4% [100 µM] (active),-54.9% [100 µM] (active),30.3% [100 µM]
O=c1c2c(c3ccccc3n1-c1ccccc1)NC(=S)NC2c1ccc(Cl)cc1 (stereo not drawn),26.7%,65%,45.1%,29.3%,2.25% (active),31.7%,18.6%,67.2%
COc1cc(-c2nn(-c3ccc(NC(=O)c4cc(Cl)cc(Cl)c4)cc3)cc2-c2ccncc2)ccc1Cl,88%,107%,104%,56.9%,54.8%,73%,16.7%,101%
O=C1C(Cl)=C(SC2=NCCN2)C(=O)c2ccccc21,2.92% (active),91.7%,99.5%,98.8%,70%,95.2%,99.2%,111%
COC(=O)[C@H](Cc1cn(C)cn1)NC(=O)[C@H](Cc1c[nH]c2ccccc12)NC(=O)Nc1cc(C(F)(F)F)cc(C(F)(F)F)c1,-72.4% [100 µM] (active),-47.9% [100 µM] (active),-41.9% [100 µM] (active),-92% [100 µM] (active),-25.8% [100 µM] (active),-50.8% [100 µM] (active),-83.8% [100 µM] (active),-77.1% [100 µM] (active)
